According to the supplement of paper PMC12350171:
Counter-ions that a name gives are not always drawn. Values without a mark were called inactive.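 The calls were made as follows: active = normalised median growth AUC below 0.1 of DMSO control; inactive = AUC 0.1 or higher.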

Tests used:
Assay in all cases: growth AUC normalised to DMSO control (median) (fraction of control); higher = less growth inhibition, active = hit call of the paper
Conditions in all cases: 20 µM
[1] = tested on: P. vulgatus RND KO
In short: (§1)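 In 96-well plates of mGAM seeded at OD578 0.01, strains that had been passaged twice overnight without oxygen were exposed to approved-drug library compounds at 20 μM with 1% DMSO. Hourly OD578 readings were taken for 24 h in an anaerobic incubator. The trapezoidal-rule area under the curve, with curves truncated at entry into stationary phase, was expressed relative to same-plate vehicle wells as the median of three biological replicates.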

[2] = tested on: P. vulgatus WT
In short: as §1

[3] = tested on: S. enterica typhimurium WT
In short: as §1

[4] = tested on: S. enterica typhimurium tolC KO
In short: as §1
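Also: active when median AUC fell below 0.1.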

SMILES	growth AUC normalised to DMSO control [1]	growth AUC normalised to DMSO control [2]	growth AUC normalised to DMSO control [3]	growth AUC normalised to DMSO control [4]
CN[C@@H]1CCc2[nH]c3ccc(C(N)=O)cc3c2C1 [Frovatriptan succinate]	1.02	1.02	1	1
CCOc1ccccc1C(N)=O [Ethenzamide]	1.02	1.03	1	1
CC(C)C[C@H](NC(=O)[C@@H](O)[C@H](N)Cc1ccccc1)C(=O)O [Ubenimex]	0.448	0.535	1	0.992
CN(CCOc1ccc(NS(C)(=O)=O)cc1)CCc1ccc(NS(C)(=O)=O)cc1 [Dofetilide]	0.985	0.992	0.999	1
CC(=O)N[C@@H](CCC(N)=O)C(=O)O [Acetyl-L-glutamine]	0.995	1	0.998	0.999
Cc1ccc(S(=O)(=O)NCl)cc1 [Chloramine-T hydrate]	1	0.997	0.996	1
COc1ccc(C[C@@H]2c3cc(OC)c(OC)cc3CC[N@+]2(C)CCC(=O)OCCCCCOC(=O)CC[N@@+]2(C)CCc3cc(OC)c(OC)cc3[C@H]2Cc2ccc(OC)c(OC)c2)cc1OC [Cisatracurium besylate]	1.06	1.05	1.02	0.994
Cc1[nH]cnc1CN1CCc2c(c3ccccc3n2C)C1=O [Alosetron hydrochloride]	0.996	0.999	1	0.995
O=C1[C@H](CC[C@H](O)c2ccc(F)cc2)[C@@H](c2ccc(O)cc2)N1c1ccc(F)cc1 [Ezetimibe]	0.901	0.918	1	0.828
CC[C@H]1OC(=O)C[C@@H](O)[C@H](C)[C@@H](O[C@@H]2O[C@H](C)[C@@H](O[C@H]3C[C@@](C)(O)[C@@H](O)[C@H](C)O3)[C@H](N(C)C)[C@H]2O)[C@@H](CC=O)C[C@@H](C)C(=O)/C=C/C(C)=C/[C@@H]1CO[C@@H]1O[C@H](C)[C@@H](O)[C@@H](OC)[C@H]1OC [Tylosin]	0.015 (active)	0.0123 (active)	0.997	0.721
CC(COc1ccccc1)NN (stereo unspecified) [Phenoxypropazine dihydrochloride]	1.07	1.08	1.01	0.994
Cc1onc(-c2ccccc2)c1-c1ccc(S(N)(=O)=O)cc1 [Valdecoxib]	0.981	0.993	1	0.983
Nc1c(CC(=O)O)cccc1C(=O)c1ccc(Br)cc1 [Bromfenac]	1.04	1.04	1.01	0.999
CC(=O)Oc1ccc(C(=C2CCCCC2)c2ccc(OC(C)=O)cc2)cc1 [Cyclofenil]	0.903	0.904	0.997	0.972
CC(=O)Oc1cc2c(s1)CCN(C(C(=O)C1CC1)c1ccccc1F)C2 (stereo unspecified) [Prasugrel]	1.06	1.07	1.03	1.01
CC(C)c1nc(N(C)S(C)(=O)=O)nc(-c2ccc(F)cc2)c1/C=C/[C@@H](O)C[C@@H](O)CC(=O)O [Rosuvastatin]	1.01	1.03	1.01	1.01
CO[C@@H]1[C@@H](O[C@@H]2O[C@H](C)[C@@H](O[C@H]3C[C@@](C)(O)[C@@H](O)[C@H](C)O3)[C@H](N(C)C)[C@H]2O)[C@@H](CC=O)C[C@@H](C)[C@@H](O[C@H]2CC[C@H](N(C)C)[C@@H](C)O2)/C=C/C=C/C[C@@H](C)OC(=O)C[C@H]1OC(C)=O [Acetyl spiramycin]	0.0119 (active)	0.00707 (active)	0.991	0.65
CCN(CC)CCOCCOC(=O)C(CC)(CC)c1ccccc1 [Oxeladin citrate]	1	0.98	0.995	0.973
Cc1cc(NS(=O)(=O)c2ccc(N)cc2)nc(C)n1 [Sulfisomidine]	1.03	1.03	1	0.995
CC1=C(C(=O)O)N2C(=O)[C@@H](NC(=O)[C@H](N)C3=CCC=CC3)[C@H]2SC1 [Cephradine monohydrate]	1.04	1.05	0.991	1.01
CC(=O)NS(=O)(=O)c1ccc(NC(=O)c2ccccc2C(=O)O)cc1 [Phthalylsulfacetamide]	0.999	0.997	1	1
Cc1cccc(C)c1OCC(=O)N[C@@H](Cc1ccccc1)[C@@H](O)C[C@H](Cc1ccccc1)NC(=O)[C@H](C(C)C)N1CCCNC1=O [Lopinavir]	1.06	1.07	1.01	1.01

SMILES	growth AUC normalised to DMSO control [1]	growth AUC normalised to DMSO control [2]	growth AUC normalised to DMSO control [3]	growth AUC normalised to DMSO control [4]
CC(C)=CCOc1ccc(/C=C/C(=O)c2ccc(OCC=C(C)C)cc2OCC(=O)O)cc1 [Sofalcone]	0.914	0.993	1	0.902
CC1(C)O[C@@H]2C[C@H]3[C@@H]4CCC5=CC(=O)C=C[C@]5(C)[C@H]4[C@@H](O)C[C@]3(C)[C@]2(C(=O)CO)O1 [Desonide]	0.783	0.993	0.996	1
CO[C@@H]1[C@@H](OC(N)=O)[C@@H](O)[C@H](Oc2ccc3c(O)c(NC(=O)c4ccc(O)c(CC=C(C)C)c4)c(=O)oc3c2C)OC1(C)C [Novobiocin sodium salt]	0.0285 (active)	0.021 (active)	0.999	0.0104 (active)
Cc1ccsc1C(=CCCN1CCC[C@@H](C(=O)O)C1)c1sccc1C [Tiagabine hydrochloride]	0.999	0.984	1	1
CC(=O)OC[C@H]1O[C@@H](n2ncc(=O)[nH]c2=O)[C@H](OC(C)=O)[C@@H]1OC(C)=O [Azaribine]	0.972	0.956	1	1
CCCC(CCC)C(=O)O[C@H]1C[C@H]2CC[C@@H](C1)[N+]2(C)C [Anisotropine Methylbromide]	1.09	1.12	0.997	0.994
COc1cc2/c(=N/c3ccc(Br)cc3F)nc[nH]c2cc1OCC1CCN(C)CC1 [Vandetanib]	1.1	1.08	1.02	1.01
CS(=O)(=O)CCNCc1ccc(-c2ccc3ncnc(Nc4ccc(OCc5cccc(F)c5)c(Cl)c4)c3c2)o1 [Lapatinib]	1.03	1.03	1	0.99
C[C@H](N[C@@H](CCc1ccccc1)C(=O)O)C(=O)N1CCC[C@H]1C(=O)O [Enalaprilat dihydrate]	0.99	0.986	0.992	0.995
COc1cc(Nc2c(C#N)cnc3cc(OCCCN4CCN(C)CC4)c(OC)cc23)c(Cl)cc1Cl [Bosutinib]	1	0.947	1	0.98
CC(C)Nc1cccnc1N1CCN(C(=O)c2cc3cc(NS(C)(=O)=O)ccc3[nH]2)CC1 [Delavirdine]	1.02	1.07	1.02	0.98
CCOc1ccc2nc3cc(N)ccc3c(N)c2c1 [Ethacridine lactate]	0.999	0.961	0.991	0.977
CC(C)=CCC1C(=O)N(c2ccccc2)N(c2ccccc2)C1=O [Feprazone]	1.04	1.09	1	0.983
CC(C)OC(=O)CCC/C=C\C[C@@H]1[C@@H](CC[C@@H](O)CCc2ccccc2)[C@H](O)C[C@@H]1O [Latanoprost]	0.958	0.966	1.01	0.896
CC(C(=O)O)c1ccc(N2CC=CC2)c(Cl)c1 (stereo unspecified) [Pirprofen]	1.08	1.06	1	1
CCOC(=O)C(C)(N)Cc1cc(I)c(Oc2cc(I)c(O)c(I)c2)c(I)c1 (stereo unspecified) [Etiroxate hydrochloride]	0.415	0.571	1.01	1
CCOc1ccc2nc(S(N)(=O)=O)sc2c1 [Ethoxzolamide]	0.965	1	0.997	0.998
CCCCCCNC(=O)n1cc(F)c(=O)[nH]c1=O [Carmofur]	0.0803 (active)	0.0792 (active)	0.806	0.717
O=C(O)c1cc(=O)[nH]c(=O)[nH]1 [Orotic acid]	0.976	0.993	1	1.01
NC(=O)c1cn(Cc2c(F)cccc2F)nn1 [Rufinamide]	0.994	0.963	1	1
Cc1c(C(=O)NN2CCCCC2)nn(-c2ccc(Cl)cc2Cl)c1-c1ccc(Cl)cc1 [Rimonabant]	1.05	1.07	1	1
O=C(CCCl)NCc1ccccc1 [Beclamide]	0.972	0.966	1.01	0.974
